This note sets out measurements from PubChem BioAssay (NCATS).

A short description of assay [1]: Viability qHTS for spleen associated tyrosine kinase inhibitor (SYKi) drug resistant MV4-11 cells (AID 1963824). Also: nearly all actives have a fitted effect of over 35% in size. The essentials: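 SYK inhibitor-resistant MV4-11 AML cells, 500 per well, added to predispensed compounds and incubated 72 hr at 37 C, 5% CO2. Viability measured by CellTiter-Glo luminescence after 10 min at room temperature.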
A short description of assay [2]: Cellular viability qHTS for adrenocortical cancer (ACC) cell line SW-13 (AID 1963989). Also: nearly all actives have a fitted effect of over 65% in size.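 As to activity (max response): cells grown in serum-free medium with ITS supplement; % is scaled to controls: 0 for no effect and ±100 for the full control effect.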 The settings on record: SW-13 ACC cells viability, CellTiter-Glo, 48 h; activity (max response): active compounds read low. The essentials: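 IC50 and maximal-response values come from four-parameter logistic fits of titration data. SW-13 cells in serum-free medium received compounds (up to 46 uM final) for 48 h before CellTiter-Glo luminescence.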

Assay [3] is described as follows: Cellular viability qHTS for adrenocortical cancer (ACC) cell line NCI-H295R (AID 1963990). Also: nearly all actives have a fitted effect of over 60% in size. The essentials: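 Adrenocortical carcinoma cells, suspended at 300 000 cells/mL in serum-free DMEM plus ITS, rested overnight before pin transfer of compound. After two days' incubation, ATP-dependent luminescence was recorded and curve-fitted.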

Where “and” joins values, the source holds several entries; their conditions need not be identical. Identical values can stand only once. Inconclusive results are not listed. Unmarked numbers belong to inactive results. Calls of active or inactive are those of the source. Calls follow the shape of the dose curve; as a rule, active = well fitted curve in the direction sought with a large enough effect; inconclusive = small, poorly fitted or top-dose-only effect, or another doubt; inactive = no such curve, though single readings can be large; an effect the other way counts as inactive or inconclusive.
Potency is read from the fitted curve at half-maximal effect.

With `COc1ccc(/C=C/C(=O)Nc2ccccc2C(=O)O)cc1OC`, the Potency result in assay [1] and in assay [3] was “inactive” throughout. Also, the activity (max response) in assay [2] was -0.0143%.
With `NC[C@H]1O[C@H](O[C@H]2[C@H](O)[C@@H](O[C@H]3O[C@H](CO)[C@@H](O)[C@H](N)[C@H]3O)[C@H](N)C[C@@H]2N)[C@H](N)C[C@@H]1O`, the Potency in assay [1] was 18.6 µM (active). Besides, the activity (max response) in assay [2] was 4.38%. The Potency entry in assay [3] was “inactive”.
Consider `COc1ccc2cc(C=O)ccc2c1`, for which the Potency entry in assay [1] and in assay [3] was “inactive” in each case. The activity (max response) in assay [2] is 8.85%.
As to `CCN(CC)C(=O)/C(C#N)=C/c1cc(O)c(O)c([N+](=O)[O-])c1`, the Potency in assay [1] is 16.8 µM (active). Also, the activity (max response) in assay [2] was 3.46%. Moreover, the Potency entry in assay [3] is “inactive”.
`O=C(/C=C\n1cnc(-c2cc(C(F)(F)F)cc(C(F)(F)F)c2)n1)NNc1ccccn1`: the results for the Potency in assay [1], in assay [2] and in assay [3] were 2.63 µM (active), 11.2 µM (active) and 3.98 µM (active), respectively.
For the compound `C=CCSCC1Nc2cc(Cl)c(S(N)(=O)=O)cc2S(=O)(=O)N1` (centres undefined), in assay [1], the Potency was 10.6 µM (active). The activity (max response) in assay [2] was 6.34%. In addition, in assay [3], the Potency result is “inactive”.
For the compound `CN1CCC(=C2c3ccccc3Sc3ccccc32)CC1`, the Potency in assay [1] was 16.8 µM (active); in assay [2] it was 23.1 µM (active); in assay [3], 8.2 µM (active).
`O[C@@H](c1cc(C(F)(F)F)nc2c(C(F)(F)F)cccc12)[C@H]1CCCCN1`: the Potency in assay [1] is 9.44 µM (active); in assay [2], 16.4 µM (active); in assay [3] it was 5.17 µM (active).
Regarding `CCc1cc2cc(OC)c(OC)cc2c(Cc2ccccc2)n1`, the Potency in assay [1] was 10.6 µM (active). For the same compound, in assay [2], the activity (max response) is -5.12%. Besides, the Potency entry in assay [3] was “inactive”.
On to `Nc1ncnc(Nc2ccc(OCc3ccccc3)c(Cl)c2)c1/C=N/OCCN1CCOCC1`, for which the figures for the Potency in assay [1], in assay [2] and in assay [3] were 7.42 µM (active), 17.8 µM (active) and 15.8 µM (active), respectively.
With `COCCNCc1ccc(-c2cc3nccc(Oc4ccc(NC(=S)NC(=O)Cc5ccc(F)cc5)cc4F)c3s2)nc1`, the Potency in assay [1] is 0.0259 µM (active); in assay [2] it was 28.2 µM (active); in assay [3] it was 12.6 µM (active).
Take `C/C=C/C=N/NC(=O)c1ccncc1`: the Potency entry in assay [1] and in assay [3] was “inactive” throughout. Moreover, in assay [2], the activity (max response) is -0.764%.
With `CCOC(=O)N[C@@H]1CC[C@@H]2[C@@H](C1)C[C@H]1C(=O)O[C@H](C)[C@H]1[C@H]2/C=C/c1ccc(-c2cccc(F)c2)cn1`, the Potency in assay [1] is 13.2 µM (active). Also, the activity (max response) in assay [2] was -18%. In addition, the Potency result in assay [3] was “inactive”.
On to `CCNC(=O)NCCCOc1cccc(CN2CCCCC2)c1`, for which the Potency result in assay [1] and in assay [3] was “inactive” each time. In addition, in assay [2], the activity (max response) is -6.89%.
On to `COc1ccc(COc2ccc(Cc3cnc(N)nc3N)cc2OC)cc1`, for which the Potency in assay [1] is 7.31 µM (active). Moreover, the activity (max response) in assay [2] is -16.4%. Further, in assay [3], the Potency result is “inactive”.
On the same counts, the results for `C[C@@H](C1=C(CCN(C)C)Cc2ccccc21)c1ccccn1` are “inactive”, -0.59% and “inactive”.
On to `COc1ccc(C2C(=O)c3ccccc3C2=O)cc1`, for which the Potency entry in assay [1] and in assay [3] was “inactive” throughout. For the same compound, the activity (max response) in assay [2] is 8.16%.
As for `COc1nc(N)nc2c1ncn2C1OC(CO)C(O)C1O` (centres undefined), the Potency entry in assay [1] and in assay [3] was “inactive” each time. Also, in assay [2], the activity (max response) was 12%.
Turning to `NS(=O)(=O)c1ccc(Cc2c(-c3cccc(-c4ccccc4)c3)nn(-c3nc(C(=O)O)cs3)c2CC2CC2)cc1`, the Potency in assay [1] is 10.5 µM (active); in assay [2], 31.6 µM (active); in assay [3], 28.2 µM (active).
Consider `CNC(=O)Cn1cc(-c2ccc3c(c2)C(F)CC32NC(=O)N(CC(=O)N(Cc3ccc(F)cc3)[C@@H](C)C(F)(F)F)C2=O)cn1` (some centres undefined), for which the Potency in assay [1] was 0.132 µM (active). Besides, the activity (max response) in assay [2] is 8.67%. The Potency result in assay [3] is “inactive”.
On the same counts, the results for `O=C(CS(=O)Cc1ccco1)NC/C=C\COc1cc(CN2CCCCC2)ccn1` (centres undefined) are “inactive”, 2.9% and “inactive”.
Take `CC(/C=C1\SC(=S)N(CC(=O)O)C1=O)=C\c1ccccc1`: the Potency result in assay [1] and in assay [3] was “inactive” in each case. In addition, the activity (max response) in assay [2] is 4.22%.
For `CC(C)Oc1ccc(C(=O)N[C@H](CNC(=O)CN(C)C)Cc2ccc(-c3cn4cccc([C@H](C)O)c4n3)cc2)cc1Cl`, the results for the Potency in assay [1], in assay [2] and in assay [3] were 0.0295 µM (active), 0.0316 µM (active) and 0.316 µM (active), respectively.
Turning to `CCOC(=O)O[C@]1(C(=O)OCCl)CC[C@H]2[C@@H]3CCC4=CC(=O)C=C[C@]4(C)[C@H]3[C@@H](O)C[C@@]21C`, the Potency result in assay [1] and in assay [3] was “inactive” throughout. In addition, the activity (max response) in assay [2] is 8.33% and -8.79%.
As to `OC1(c2ccc(Cl)c(C(F)(F)F)c2)CCN(CCCC(c2ccc(F)cc2)c2ccc(F)cc2)CC1`, the Potency in assay [1] is 2.99 µM (active) and 3.26 µM (active); in assay [2], 4.11 µM (active); in assay [3] it was 3.66 µM (active).
In the case of `COC(=O)C1=C(C)NC(c2ncc(F)cc2F)=N[C@@H]1c1ccc(F)cc1Cl`, the Potency in assay [1] was 20.9 µM (active). Also, the activity (max response) in assay [2] is -20.4%. In addition, the Potency result in assay [3] is “inactive”.
Consider `Cc1c(-c2c(-c3ccc(F)o3)sc3ncnc(O[C@@H](Cc4ccccc4OCc4ccnn4CC(F)(F)F)C(=O)O)c23)ccc(OCCN2CCN(C)CC2)c1Cl`, for which the values for the Potency in assay [1], in assay [2] and in assay [3] were 0.0132 µM (active), 0.199 µM (active) and 1.58 µM (active), respectively.
For the compound `COC1CC(C(=O)c2ccc3c(N)ncc(-c4ccc(-c5cnn(C)c5)cc4)c3n2)C1` (centres undefined), the Potency in assay [1] is 0.296 µM (active). Also, the activity (max response) in assay [2] is -16.1%. Besides, the Potency result in assay [3] is “inactive”.
